IEC-6 tox: IEC-6 cytotoxicity, counter-screen for KLF5 inhibitors | luminescence viability | inhibition, % at 5 µM | 290,000 compounds, 0.78% hits | AID 1825; in the data active = inhibition above about 22%;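 note: 0% = plate median of test compound wells and 100% = cytotoxic reference compound wells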
CSC inhib: blocks cancer stem cells. cancer stem cell-like cells viability, luminescence. inhibition, % at 7.5 µM. 300,000 compounds, 1.1% hits. AID 2717; in the data active = inhibition above about 75%; tested in HMLE shEcad cells
KLF5 inh: kruppel-like factor 5 inhibition; inhibition, % at 5 µM; AID 1700; 290,000 compounds, 0.23% hits; DLD-1 KLF5 promoter-luciferase reporter, luminescence;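 active = inhibition above a per-plate limit of that plate's mean compound inhibition plus 3 SD, cut at about 60% in these data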;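 note: 0% = DMSO wells and 100% = LY294002 at 200 µM; higher means less KLF5 promoter-driven luciferase light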
aSyn 5UTR inh: 5' untranslated region of α-synuclein, MLPCN primary screen | alpha-synuclein 5'UTR reporter, inhibitor activity | inhibition, % (tested at 7.5 µM) | 300,000 compounds, 0.82% hits | AID 1813; in the data active = inhibition above about 60%;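 note: H4 neuroglioblastoma cells stably carrying SNCA 5'UTR luciferase fusion; 0% = DMSO wells and 100% = positive control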
SKKanGAS inh: blocks kanamycin growth of S. pyogenes SKKanGAS strain | 300,000 compounds, 1.3% hits | inhibition, % at 7.5 µM | BacTiter-Glo, 6 h;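 active = mean replicate score, as percent of positive control median, at least 50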;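 note: strain carries kanamycin resistance gene driven by streptokinase promoter and grows in 40 µg/ml kanamycin; loss of luminescence reflects streptokinase promoter inhibition or plain growth inhibition; 0% = median of DMSO wells and 100% = positive control at its reference dose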
An asterisk follows results filed as active; nt = not tested or not shown. Rows were chosen to be rich in hits. Some 3% of all compounds tested hit in one or more screens of this group.

SMILES	IEC-6 tox	CSC inhib	KLF5 inh	aSyn 5UTR inh	SKKanGAS inh
COc1ccccc1NCC(=O)N/N=C/c1c(O)ccc2ccccc12	2	6	36	37	42
Cc1cccc(CN2C(=O)c3ccccc3S(=O)(=O)c3ccc(C(=O)NCCCN4CCCC4)cc32)c1	0	nt	-16	-11	5
COC(=O)/C=C1\SC(=Nc2ccc(Cl)c(Cl)c2)NC1=O	16	nt	-32	-13	73*
C=CCc1cc(/C=C2/NC(=O)N(CC)C2=O)cc(OCC)c1OCc1ccc(C(=O)O)cc1	20	7	-13	-19	61*
O=C1C=C(NCc2ccccc2)c2ccccc2C1=O	9	nt	-24	23	29
CCOc1ccccc1OCCCCCc1c(C)n[nH]c1C	5	-15	6	2	61*
O=C1NN(c2cccc(Br)c2)C(=O)/C1=C\c1ccc(O)cc1	-5	108*	-15	14	1
O=C(NC(=S)NCC1CCCO1)C(c1ccccc1)c1ccccc1 (centres undefined)	-8	-12	-15	7	7
Cc1nc(N2CCC(C)CC2)c2c(C)c(C(=O)Nc3ccc(C(F)(F)F)cc3)sc2n1	1	30	-12	-19	75*
Nc1nc(CN2CCN(c3cccc(Cl)c3)CC2)nc(N2CCCc3ccccc32)n1	0	-15	-37	-19	91*
Cn1c(=O)c2c(nc(CN3CCC(C(N)=O)CC3)n2Cc2c(F)cccc2Cl)n(C)c1=O	-4	-4	-7	-22	5
COc1ccc2nc(N/C(N)=N/C(=S)Nc3c(C)cccc3C)nc(C)c2c1	0	18	-8	33	51*
CC(C)c1ccc2nc(SCC(=O)NCC3CCCO3)c(C#N)cc2c1 (centres undefined)	-2	4	-43	-143	9
Fc1ccc(-c2csc(-c3ccncc3)n2)cc1	4	5	-39	-32	-4
NNC(=O)c1cccc(COc2ccc3c(c2)CCC3)c1	-4	-6	-25	71*	10
Nc1nc(NCc2ccccc2)nc(NCc2ccccc2)c1[N+](=O)[O-]	6	-9	-17	22	-2
CCC(C)Sc1cc(-c2nc3ccccn3c2NC2CCCCC2)ccc1OC (centres undefined)	nt	126*	nt	3	87*
Cc1ccc(-c2ccc(/C=C3\SC(N4CCOCC4)=NC3=O)o2)cc1	102*	20	-24	-72	13
O=C(CNc1ccc(F)cc1)N/N=C/c1c(O)ccc2ccccc12	-3	35	39	59	96*
CCCC(=O)NC(c1ccco1)c1cc(Cl)c2cccnc2c1O (centres undefined)	5	-2	-17	40	71*
S=c1[nH]nc(-c2cccc(Cl)c2)n1/N=C/c1ccc(-c2ccccc2Br)o1	0	15	-6	39	3
CC1CCCN(S(=O)(=O)c2ccc(C(=O)Nc3nnc(C4=COCCO4)o3)cc2)C1 (centres undefined)	0	-4	9	-1	66*
CCn1cc(C(=O)NC(=S)Nc2ccccc2[N+](=O)[O-])cn1	0	28	-47	-94	7
Cc1ccc(C(=O)NC(=C(Cl)Cl)S(=O)(=O)c2ccc(Cl)cc2)cc1	4	-4	8	-29	-2
Cc1ccn(CCC(=O)N2CCCC(CCC(=O)N3CCN(c4ccccn4)CC3)C2)n1 (centres undefined)	-1	-19	-25	-16	6
SMILES	IEC-6 tox	CSC inhib	KLF5 inh	aSyn 5UTR inh	SKKanGAS inh
C=CCn1c(CSc2ccccc2[N+](=O)[O-])n[nH]c1=S	6	-17	-23	10	14
Cc1onc(-c2c(Cl)cccc2Cl)c1C(=O)Nc1nc(C(C)(C)C)cs1	7	nt	15	80*	-4
O=C(N/N=C/c1cc(Br)ccc1O)C(=O)Nc1ccccc1OC(F)(F)C(F)F	8	96*	36	82*	103*
Cc1c(Cl)cnn1CC(=O)NC1C(=O)N2C(C(=O)O)=C(CSc3nnnn3C)CSC12 (centres undefined)	3	-11	1	-15	120*
CC1CCN(c2ccc3nnc(CCC(=O)N4CCN(c5ccc(F)cc5)CC4)n3n2)CC1	2	-14	-27	33	-2
Nc1nc(NCCOCCO)nc(NC2CCCCC2)c1[N+](=O)[O-]	-2	-6	-15	68*	-5
CCOc1cc2c(cc1/C=C/c1noc(C)c1[N+](=O)[O-])OC(C)C2 (centres undefined)	7	8	-10	-27	-3
CCOc1ccc(Nc2ncnc3c2cnn3C)cc1	-1	-8	-6	-23	21
CC(C)Cc1nnc(NC(=O)CCC(=O)N2CCN(c3ccccc3)CC2)s1	-2	-5	-28	-6	103*
